# Source: PubChem BioAssay (NCI)
# Compounds without any hit were thinned out: in the full panel of roughly 79,000, 15% have a hit. Values without a mark were called inactive. Calls of active or inactive are those of the source. No stated cut-off is given here; in the data, active means growth inhibition above about 70%; inactive means the rest.
# Experiment: NCI Yeast Anticancer Drug Screen. Data for the mlh1 strain (AID 171);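 further: 0% = growth of vehicle-treated control cultures of the same strain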
# Conditions: S. cerevisiae mlh1 strain growth inhibition, stronger effect = higher value
# Experimental: Growth inhibition of yeast strains with defined genetic alterations is measured as a screen for potential anti-cancer activity. Selected strains with alterations in DNA damage repair or cell cycle control were exposed to compounds and growth inhibition was measured relative to vehicle treated controls. The strain used in this assay is mlh1
Structure (SMILES),growth inhibition (at 1.2 µM) [%],growth inhibition (at 3.7 µM) [%],growth inhibition (at 11.0 µM) [%],growth inhibition (at 33.0 µM) [%],growth inhibition (at 100.0 µM)
CC(=O)CC[N+](C)(C)C,-13,-6,-11,-9,-22%
CC(C)(C)[Si](C)(C)OCC1OC(n2cnc3c(N)ncnc32)C2OC(=S)OC12 (stereo not given),-1,-2,-3,0,37%
CCC(C)C(=O)OCC(=O)c1ccc(-c2ccccc2)cc1 (stereo not given),0,0,-4,-73,-6%
CCC(C)/C(C)=N/NC(N)=O (stereo not given),1,1,2,1,0%
COC(=O)C1(N2CCOCC2)CCC([C@@H](c2ccccc2)C(C)[N+](=O)[O-])C1 (stereo not given in full),-3,-2,1,3,25%
Cc1nc2ccc(NCCN(C)C)c3c(=O)c4ccccc4n1c23,27,31,33,27,38%
CCCCCCC(CCl)c1sc(-c2csc(CCNC(=O)OC(C)(C)C)n2)nc1C(=O)OC (stereo not given),-3,-2,-4,-1,97% (active)
CCCC(=O)OC(OC(=O)CCC)c1ccc([N+](=O)[O-])o1,-5,-2,0,7,20%
